Assay results reported in PubChem BioAssay (EPA / NIEHS).
Inconclusive results are not listed. Activity calls are given as the source filed them. How the source made its calls, unless noted: active means hit-call score of the fitted dose curve at least 0.9, where 1 is the maximum; inactive means score below 0.9.

Legend:
[1] = molecular target: Paired box protein Pax-6 (Homo sapiens) (UniProt P26367); assay: ATG_Pax6_CIS: Attagene CIS-FACTORIAL HepG2 Assay for human Paired Box 6 (PAX6) (AID 2282956); settings: HepG2 CIS-FACTORIAL PAX6 reporter transcription, RNA readout; actives raise or lower the signal
How it was run: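 Transient MRTU transfection of HepG2 → compound exposure 24 h → TriZol RNA, oligo(dT) RT → PCR, 6-FAM primer extension, HpaI cut → capillary electrophoresis; activity fitted both directions against DMSO.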

[2] = ATG_PXRE_CIS: Attagene CIS-FACTORIAL HepG2 Assay for human Pregnane X Receptor Element (PXRE) (AID 2282957); settings: HepG2 Attagene CIS-FACTORIAL PXRE reporter, mRNA; actives raise or lower the signal
How it was run: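 Transfect HepG2 with MRTUs (cis promoter elements); dose chemical, incubate 24 h; isolate RNA, RT with oligo(dT), PCR, 6-FAM label, HpaI cut, CE. Gain/loss fit vs DMSO.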

[3] = ATG_RORE_CIS: Attagene CIS-FACTORIAL HepG2 Assay for human RAR-related Orphan Receptor Element (RORE) (AID 2282959); settings: HepG2 Attagene cis-factorial RORE reporter, mRNA; actives raise or lower the signal
How it was run: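 Endogenous factor activity at a cis response element is read as reporter transcript levels in HepG2 cells, 24 h post-dose. Transcripts are quantified by RT-PCR with capillary electrophoresis, and data fitted in both directions against DMSO.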

[4] = ATG_Sox_CIS: Attagene CIS-FACTORIAL HepG2 Assay for human SRY-box transcription factor (SOX) (AID 2282960); settings: HepG2 Attagene cis-factorial SOX reporter, mRNA; actives raise or lower the signal
How it was run: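 Measures mRNA induction of a SOX1-associated reporter in HepG2 after 24 h dosing. Fluorescently labelled RT-PCR fragments are separated by capillary electrophoresis, and gain or loss relative to DMSO control is fitted.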

[5] = molecular target: Transcription factor Sp1 (Homo sapiens) (UniProt P08047); assay: ATG_Sp1_CIS: Attagene CIS-FACTORIAL HepG2 Assay for human Specificity Protein 1 (Sp1) (AID 2282961); settings: HepG2 Sp1 cis-reporter transcription, actives raise or lower the signal
How it was run: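 Cells: HepG2, transiently transfected with cis-regulated multiplexed reporters. Exposure: 24 h. Detection: reporter transcripts amplified, fluorescently labeled, restriction-digested and sized by capillary electrophoresis. Analysis: bidirectional fit relative to DMSO.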

[6] = ATG_SREBP_CIS: Attagene CIS-FACTORIAL HepG2 Assay for human Sterol Regulatory Element Binding (SREBP) (AID 2282962); settings: HepG2 Attagene cis-factorial SREBP reporter, mRNA; actives raise or lower the signal
How it was run: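 Transfected HepG2 (cis-regulated reporter library, endogenous TFs) → compound 24 h → total RNA → oligo(dT) RT → reporter-specific PCR → FAM primer extension, HpaI cut → CE fluorescence. Fit bidirectional vs DMSO.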

[7] = molecular target: Signal transducer and activator of transcription 3 (Homo sapiens) (UniProt P40763); assay: ATG_STAT3_CIS: Attagene CIS-FACTORIAL HepG2 Assay for human Signal Transducer and Activator of Transcription 3 (STAT3) (AID 2282963); settings: HepG2, Attagene cis-factorial STAT3 reporter transcription; actives raise or lower the signal
How it was run: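 HepG2 cells transiently transfected with multiple cis-element-driven reporter units report endogenous transcription factor activity. After 24 h compound exposure, reporter mRNA is measured by RT-PCR, 6-FAM labelling, HpaI digestion and capillary electrophoresis. Fitted bidirectionally versus DMSO.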

[8] = ATG_TA_CIS: Attagene CIS-FACTORIAL HepG2 Assay for human TA Basal Promoter (AID 2282964); settings: HepG2 Attagene CIS-factorial TA basal promoter reporter; actives raise or lower the signal
How it was run: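 HepG2 cells transiently transfected with multiple reporter units under cis promoter elements, reporting endogenous transcription factor activity; this endpoint tracks the TA basal promoter as background control. Reporter mRNA after 24 h dosing measured by RT-PCR/capillary electrophoresis; bidirectional fits versus DMSO.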

[9] = ATG_TCF_b_cat_CIS: Attagene CIS-FACTORIAL HepG2 Assay for human T-Cell-Factor with beta-catenin (TCF/b-cat) (AID 2282965); settings: HepG2 TCF/beta-catenin cis-reporter transcription, actives raise or lower the signal
How it was run: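 HepG2 cells transiently transfected with cis-promoter-driven multiplexed reporter units; reporter mRNA measured 24 h after dosing by RT-PCR, FAM labelling, HpaI digestion and capillary electrophoresis. Bidirectional fitting relative to DMSO baseline.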

[10] = ATG_TAL_CIS: Attagene CIS-FACTORIAL HepG2 Assay for human TAL Basal Promoter (AID 2282966); settings: HepG2 Attagene cis-factorial TAL promoter reporter; actives raise or lower the signal;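 further: background control endpoint measuring basal TAL promoter reporter mRNA not a specific factor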
How it was run: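 Fluorescence of labelled reporter cDNA fragments, resolved by capillary electrophoresis, gave the readout. Human HepG2 liver cells carried transiently transfected cis-element reporter units and were treated for 24 hours; activity was fitted bidirectionally against DMSO.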

[11] = ATG_TGFb_CIS: Attagene CIS-FACTORIAL HepG2 Assay for human Transforming Growth Factor (TGF) (AID 2282967); settings: HepG2 Attagene CIS TGFb reporter, mRNA transcription; actives raise or lower the signal
How it was run: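 HepG2 cells transiently transfected with cis-promoter-driven multiple reporter units measure endogenous TF activity; reporter mRNA quantified at 24 h by RT-PCR, FAM labeling, HpaI digestion and capillary electrophoresis. Bidirectional fit vs DMSO.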

[12] = ATG_VDRE_CIS: Attagene CIS-FACTORIAL HepG2 Assay for human Vitamin D Receptor Element (VDRE) (AID 2282968); settings: HepG2 VDRE cis-reporter transcription, actives raise or lower the signal
How it was run: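 Transiently transfected HepG2 cells carrying cis-regulated reporter transcription units were exposed for 24 h. Reporter mRNA was measured by RT-PCR with fluorescent labelling and capillary electrophoresis, and fitted in both directions against DMSO.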

[13] = molecular target: Nuclear receptor subfamily 1 group I member 3 (Homo sapiens) (UniProt Q14994); assay: ATG_CAR_TRANS: Attagene TRANS-FACTORIAL HepG2 Assay for human Constitutive Androstane Receptor (CAR) (AID 2282969; active means hit-call score of the fitted dose curve at least 0.9, where 1 is the maximum;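 further: activators raise reporter mRNA above DMSO so AC50 marks induction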); settings: HepG2 Attagene TRANS-FACTORIAL CAR reporter
How it was run: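 HepG2 cells transiently transfected with GAL4-UAS reporter units; TRANS format reads activity of exogenous chimeric NR-Gal4 protein. After 24 h dosing, reporter mRNA quantified by RT-PCR, 6-FAM labelling and capillary electrophoresis; gain of signal fitted against DMSO.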

[14] = molecular target: Estrogen receptor (Homo sapiens) (UniProt P03372); assay: ATG_ERa_TRANS: Attagene TRANS-FACTORIAL HepG2 Assay for human Estrogen Receptor alpha (ERa) (AID 2282970; active means hit-call score of the fitted dose curve at least 0.9, where 1 is the maximum); settings: HepG2 Attagene TRANS ERa GAL4 reporter, mRNA
How it was run: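 Human liver HepG2, transient transfection of multiple GAL4-UAS reporter units; TRANS format (exogenous NR-Gal4 chimera). 24 h dosing. Readout: reporter mRNA, RT-PCR, 6-FAM primer extension, HpaI digest, capillary electrophoresis. Positive direction vs DMSO.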

[15] = molecular target: Steroid hormone receptor ERR1 (Homo sapiens) (UniProt P11474); assay: ATG_ERRa_TRANS: Attagene TRANS-FACTORIAL HepG2 Assay for human Estrogen-Related Receptor alpha (ERRa) (AID 2282971; active means hit-call score of the fitted dose curve at least 0.9, where 1 is the maximum); settings: HepG2 Attagene TRANS reporter, ERRa transactivation
How it was run: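 Reporter transcript induction was quantified by RT-PCR and capillary electrophoresis of FAM-labelled, HpaI-cut products after 24 h treatment of HepG2 cells carrying transiently transfected GAL4-UAS reporter units and an exogenous ERRa-Gal4 fusion; activity scored as increase over DMSO.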

[16] = molecular target: X-box-binding protein 1 (Homo sapiens) (UniProt P17861); assay: ATG_Xbp1_CIS: Attagene CIS-FACTORIAL HepG2 Assay for human X-box Binding Protein 1 (XBP1) (AID 2282972); settings: HepG2 XBP1 cis-element reporter, Attagene multiplex; actives raise or lower the signal
How it was run: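 HepG2, transient MRTU transfection (cis-promoter driven), 24 h compound exposure. Total RNA → oligo(dT) RT → PCR → 6-FAM labeling → HpaI cut → CE. Bidirectional fit vs DMSO.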

[17] = ATG_M_19_TRANS: Attagene TRANS-FACTORIAL HepG2 Assay for M19 Transcription Factor (Internal Marker) (AID 2282974; active means hit-call score of the fitted dose curve at least 0.9, where 1 is the maximum); settings: HepG2 Attagene TRANS-FACTORIAL M19 internal marker reporter
How it was run: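 Reporter mRNA induction was measured in transfected HepG2 cells 24 h after dosing. Endpoint fitted upward relative to DMSO and serves as a background control within the multiplexed TRANS panel.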

[18] = ATG_PPRE_CIS: Attagene CIS-FACTORIAL HepG2 Assay for human Peroxisome Proliferator-activated Response Element (PPRE) (AID 2282958); settings: HepG2 PPRE cis-element reporter, Attagene transcription factor profiling; actives raise or lower the signal
How it was run: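 In this cell-based multiplex, a PPRE cis element drives a reporter sequence in transiently transfected HepG2 cells. Following 24 h treatment, labeled cDNA amplicons are sized and quantified by capillary electrophoresis, with DMSO defining baseline.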

[19] = molecular target: Estrogen-related receptor gamma (Homo sapiens) (UniProt P62508); assay: ATG_ERRg_TRANS: Attagene TRANS-FACTORIAL HepG2 Assay for human Estrogen-Related Receptor gamma (ERRg) (AID 2282977; active means hit-call score of the fitted dose curve at least 0.9, where 1 is the maximum;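 further: hits increase reporter signal over DMSO so potencies reflect activators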); settings: HepG2 Attagene TRANS reporter, ERRg transactivation
How it was run: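 HepG2 cells transiently transfected with multiplexed GAL4-UAS reporter units driven by chimeric NR-Gal4 proteins; 24 h exposure. Reporter mRNA quantified by RT-PCR, fluorescent labelling, HpaI digestion and capillary electrophoresis; gain of signal vs DMSO.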

[20] = ATG_GAL4_TRANS: Attagene TRANS-FACTORIAL HepG2 Assay for GAL4 (Internal Marker) (AID 2282976; active means hit-call score of the fitted dose curve at least 0.9, where 1 is the maximum); settings: HepG2 Attagene TRANS GAL4 internal marker reporter
How it was run: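 First, HepG2 cells were transfected with reporter units under GAL4-UAS control. Next, they were treated with chemical for 24 h. Finally, RNA was reverse-transcribed, PCR-amplified, FAM-labelled and resolved by capillary electrophoresis, with induction scored against DMSO.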

Measured: AC50

X-box-binding protein 1 (Homo sapiens), sequence (P17861 whole entry, looked up): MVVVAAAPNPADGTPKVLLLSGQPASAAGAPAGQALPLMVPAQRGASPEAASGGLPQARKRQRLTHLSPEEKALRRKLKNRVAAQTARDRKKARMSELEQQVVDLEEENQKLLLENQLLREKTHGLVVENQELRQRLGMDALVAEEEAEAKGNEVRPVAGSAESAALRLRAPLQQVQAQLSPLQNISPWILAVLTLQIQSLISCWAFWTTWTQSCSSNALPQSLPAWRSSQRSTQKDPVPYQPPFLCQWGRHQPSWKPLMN
Signal transducer and activator of transcription 3 (Homo sapiens), sequence (P40763 whole entry, looked up): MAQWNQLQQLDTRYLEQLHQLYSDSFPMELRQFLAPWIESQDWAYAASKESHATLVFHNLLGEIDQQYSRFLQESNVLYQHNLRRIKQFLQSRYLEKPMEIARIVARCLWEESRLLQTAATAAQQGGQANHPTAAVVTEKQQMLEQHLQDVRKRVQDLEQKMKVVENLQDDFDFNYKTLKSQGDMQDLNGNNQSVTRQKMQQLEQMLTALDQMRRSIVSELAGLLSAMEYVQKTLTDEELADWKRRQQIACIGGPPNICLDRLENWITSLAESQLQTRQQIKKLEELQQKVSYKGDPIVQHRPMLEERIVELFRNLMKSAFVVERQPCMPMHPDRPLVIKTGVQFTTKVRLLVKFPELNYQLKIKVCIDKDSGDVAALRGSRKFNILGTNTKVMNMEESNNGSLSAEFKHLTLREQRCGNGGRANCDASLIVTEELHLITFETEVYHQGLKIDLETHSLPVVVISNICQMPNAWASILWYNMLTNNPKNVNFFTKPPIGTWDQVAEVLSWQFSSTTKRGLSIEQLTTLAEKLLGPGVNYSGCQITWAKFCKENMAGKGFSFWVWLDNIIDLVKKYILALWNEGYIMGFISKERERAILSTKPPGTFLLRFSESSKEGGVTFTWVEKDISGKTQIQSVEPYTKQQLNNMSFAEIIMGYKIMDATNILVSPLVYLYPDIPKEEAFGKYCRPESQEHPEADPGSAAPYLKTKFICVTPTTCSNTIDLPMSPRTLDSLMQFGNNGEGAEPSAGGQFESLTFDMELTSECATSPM
Paired box protein Pax-6 (Homo sapiens), sequence (P26367 whole entry, looked up): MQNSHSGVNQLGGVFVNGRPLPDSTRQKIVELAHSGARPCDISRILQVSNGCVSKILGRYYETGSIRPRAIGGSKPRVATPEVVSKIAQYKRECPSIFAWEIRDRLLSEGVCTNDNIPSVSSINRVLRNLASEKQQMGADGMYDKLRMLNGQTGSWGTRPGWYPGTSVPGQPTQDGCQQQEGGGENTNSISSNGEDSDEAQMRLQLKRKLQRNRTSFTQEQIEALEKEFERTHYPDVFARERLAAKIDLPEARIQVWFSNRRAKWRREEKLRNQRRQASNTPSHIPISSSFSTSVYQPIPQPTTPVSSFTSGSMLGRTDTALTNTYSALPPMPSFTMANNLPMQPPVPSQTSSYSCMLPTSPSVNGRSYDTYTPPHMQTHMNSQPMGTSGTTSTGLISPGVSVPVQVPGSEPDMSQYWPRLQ
Estrogen receptor (Homo sapiens), sequence (P03372 whole entry, looked up, the tested form may be a part): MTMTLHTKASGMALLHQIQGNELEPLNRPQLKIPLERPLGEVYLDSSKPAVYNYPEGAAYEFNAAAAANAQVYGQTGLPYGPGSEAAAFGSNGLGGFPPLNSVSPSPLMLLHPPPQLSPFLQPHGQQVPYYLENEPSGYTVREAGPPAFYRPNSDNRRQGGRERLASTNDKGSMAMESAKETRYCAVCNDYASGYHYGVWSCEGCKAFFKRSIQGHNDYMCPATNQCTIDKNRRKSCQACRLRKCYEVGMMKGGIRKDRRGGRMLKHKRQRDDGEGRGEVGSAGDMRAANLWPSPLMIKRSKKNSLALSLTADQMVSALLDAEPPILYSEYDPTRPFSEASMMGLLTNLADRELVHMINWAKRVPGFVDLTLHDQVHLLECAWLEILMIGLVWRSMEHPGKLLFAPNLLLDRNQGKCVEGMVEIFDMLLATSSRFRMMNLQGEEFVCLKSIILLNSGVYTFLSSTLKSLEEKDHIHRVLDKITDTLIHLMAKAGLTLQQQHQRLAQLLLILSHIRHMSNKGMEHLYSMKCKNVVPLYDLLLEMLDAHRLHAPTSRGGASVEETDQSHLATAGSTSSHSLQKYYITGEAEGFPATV
Steroid hormone receptor ERR1 (Homo sapiens), sequence (P11474 whole entry, looked up, the tested form may be a part): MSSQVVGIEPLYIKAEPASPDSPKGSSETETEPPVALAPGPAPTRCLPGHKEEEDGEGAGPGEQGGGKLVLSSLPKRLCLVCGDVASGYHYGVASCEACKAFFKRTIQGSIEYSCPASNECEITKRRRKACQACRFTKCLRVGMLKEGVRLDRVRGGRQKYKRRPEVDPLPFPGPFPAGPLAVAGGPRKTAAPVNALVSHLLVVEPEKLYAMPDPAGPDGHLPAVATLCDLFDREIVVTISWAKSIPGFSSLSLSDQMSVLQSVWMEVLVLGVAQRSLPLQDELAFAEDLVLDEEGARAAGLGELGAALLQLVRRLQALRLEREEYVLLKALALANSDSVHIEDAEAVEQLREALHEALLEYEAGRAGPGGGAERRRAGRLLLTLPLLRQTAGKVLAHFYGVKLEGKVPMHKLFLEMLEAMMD
Estrogen-related receptor gamma (Homo sapiens), sequence (P62508 whole entry, looked up, the tested form may be a part): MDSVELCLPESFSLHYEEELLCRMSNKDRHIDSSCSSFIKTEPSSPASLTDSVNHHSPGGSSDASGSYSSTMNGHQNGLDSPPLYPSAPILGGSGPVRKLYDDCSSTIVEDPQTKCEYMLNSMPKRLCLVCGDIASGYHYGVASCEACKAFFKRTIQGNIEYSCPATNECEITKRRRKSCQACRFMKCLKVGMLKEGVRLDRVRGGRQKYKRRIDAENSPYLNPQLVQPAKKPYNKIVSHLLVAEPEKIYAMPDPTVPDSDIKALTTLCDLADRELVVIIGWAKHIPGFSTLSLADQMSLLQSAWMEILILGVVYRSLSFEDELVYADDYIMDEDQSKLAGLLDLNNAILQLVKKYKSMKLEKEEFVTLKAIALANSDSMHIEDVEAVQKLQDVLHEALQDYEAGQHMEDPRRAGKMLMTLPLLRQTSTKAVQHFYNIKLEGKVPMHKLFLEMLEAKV
Transcription factor Sp1 (Homo sapiens), sequence (P08047 whole entry, looked up): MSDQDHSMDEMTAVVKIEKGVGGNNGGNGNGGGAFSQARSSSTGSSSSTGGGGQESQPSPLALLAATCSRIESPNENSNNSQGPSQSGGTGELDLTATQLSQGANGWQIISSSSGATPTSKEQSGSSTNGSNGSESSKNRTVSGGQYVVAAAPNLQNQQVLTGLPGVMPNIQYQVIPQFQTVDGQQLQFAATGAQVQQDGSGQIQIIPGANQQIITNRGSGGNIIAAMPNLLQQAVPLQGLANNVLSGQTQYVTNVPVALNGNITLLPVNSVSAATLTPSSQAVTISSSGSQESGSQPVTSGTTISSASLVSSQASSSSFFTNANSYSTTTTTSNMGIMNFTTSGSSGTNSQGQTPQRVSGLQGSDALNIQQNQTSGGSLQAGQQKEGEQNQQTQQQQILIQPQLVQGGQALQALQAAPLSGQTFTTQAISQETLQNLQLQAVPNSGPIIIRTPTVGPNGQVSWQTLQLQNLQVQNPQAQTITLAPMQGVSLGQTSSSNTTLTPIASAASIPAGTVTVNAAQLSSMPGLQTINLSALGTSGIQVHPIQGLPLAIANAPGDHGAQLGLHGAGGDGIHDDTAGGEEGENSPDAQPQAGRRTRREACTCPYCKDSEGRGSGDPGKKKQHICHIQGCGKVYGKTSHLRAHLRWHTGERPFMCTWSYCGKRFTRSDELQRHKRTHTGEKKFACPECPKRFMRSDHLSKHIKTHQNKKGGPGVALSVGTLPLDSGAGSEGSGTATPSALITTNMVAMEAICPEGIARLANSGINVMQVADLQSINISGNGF
Nuclear receptor subfamily 1 group I member 3 (Homo sapiens), sequence (Q14994 whole entry, looked up, the tested form may be a part): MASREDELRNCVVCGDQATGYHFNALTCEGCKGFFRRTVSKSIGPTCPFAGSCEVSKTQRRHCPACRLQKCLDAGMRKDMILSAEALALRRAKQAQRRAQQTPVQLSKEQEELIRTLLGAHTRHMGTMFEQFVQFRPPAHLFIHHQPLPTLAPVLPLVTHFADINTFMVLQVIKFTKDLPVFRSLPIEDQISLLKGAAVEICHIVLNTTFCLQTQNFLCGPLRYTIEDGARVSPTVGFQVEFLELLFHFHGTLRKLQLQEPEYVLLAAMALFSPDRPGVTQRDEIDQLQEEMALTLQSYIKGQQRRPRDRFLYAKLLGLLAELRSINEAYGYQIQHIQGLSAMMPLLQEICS

CC=CC(=O)N(CC)c1ccccc1C
inactive: [1] | [3] | [4] | [5] | [6] | [7] | [8] | [9] | [10] | [11] | [13] | [14] | [15] | [16] | [17]
active: [2] 11.1 µM | [12] 15.5 µM

Cn1c([N+](=O)[O-])cnc1COC(N)=O
inactive: [1] | [2] | [18] | [4] | [5] | [6] | [7] | [10] | [11] | [12] | [15] | [16] | [17] | [19]

OCCc1ccncc1
inactive: [1] | [2] | [3] | [4] | [5] | [6] | [7] | [8] | [9] | [10] | [11] | [12] | [14] | [15] | [16] | [20]

COc1ccc(NC(C)=O)cc1N
inactive: [1] | [2] | [18] | [4] | [5] | [6] | [7] | [9] | [10] | [11] | [16]

CCCCC(CC)COCC1CO1 (stereo unspecified)
inactive: [1] | [2] | [3] | [4] | [5] | [6] | [7] | [8] | [9] | [10] | [11] | [12] | [14] | [16] | [20] | [19]

Cn1c(=O)[nH]c2ncn(C)c2c1=O
inactive: [1] | [2] | [18] | [4] | [5] | [6] | [7] | [8] | [9] | [10] | [11] | [14] | [16] | [20]

C/C=C\C/C=C/CCCCCCCCOC(C)=O
active: [1] 100 µM | [2] 26.2 µM | [8] 69.7 µM | [9] 74.8 µM | [12] 30.1 µM | [16] 100 µM
inactive: [18] | [4] | [5] | [6] | [7] | [10] | [15] | [19]

CC(=O)[C@H]1[C@H](C#N)C[C@H]2[C@@H]3CC=C4C[C@@H](O)CC[C@]4(C)[C@H]3CC[C@@]21C
inactive: [1] | [2] | [18] | [4] | [5] | [6] | [7] | [8] | [9] | [10] | [12] | [16]

C=C(C)C(=O)OCCOc1ccccc1
inactive: [1] | [18] | [4] | [5] | [6] | [7] | [9] | [10] | [11] | [12] | [14] | [16] | [20] | [19]
active: [2] 68.5 µM

C=C1[C@H]2CC[C@@H]3[C@H]2C(C)(C)CCC[C@]13C
active: [2] 5.34 µM | [14] 18.9 µM
inactive: [1] | [18] | [4] | [5] | [6] | [9] | [10] | [11] | [13] | [16]
